Laboratory results: PubChem BioAssay (NCATS)
Records with an inconclusive call do not appear. Active and inactive are the calls of the source. Unless noted, the call rests on the fitted dose curve; in most records, active means well fitted curve in the direction sought with a large enough effect; inconclusive means small, poorly fitted or top-dose-only effect, or another doubt; inactive means no such curve, though single readings can be large; an effect the other way counts as inactive or inconclusive.

Tests used:
[1] = target: Lysosomal acid glucosylceramidase (Homo sapiens) (UniProt P04062); test: Glucocerebrosidase-p2 (AID 348; in the data active means potency below about 10 µM; further: potency means the concentration at half of the fitted maximal effect); settings: purified GBA, blue fluorogenic substrate, 40 min
Sequence of Lysosomal acid glucosylceramidase (Homo sapiens) (P04062 whole entry, looked up): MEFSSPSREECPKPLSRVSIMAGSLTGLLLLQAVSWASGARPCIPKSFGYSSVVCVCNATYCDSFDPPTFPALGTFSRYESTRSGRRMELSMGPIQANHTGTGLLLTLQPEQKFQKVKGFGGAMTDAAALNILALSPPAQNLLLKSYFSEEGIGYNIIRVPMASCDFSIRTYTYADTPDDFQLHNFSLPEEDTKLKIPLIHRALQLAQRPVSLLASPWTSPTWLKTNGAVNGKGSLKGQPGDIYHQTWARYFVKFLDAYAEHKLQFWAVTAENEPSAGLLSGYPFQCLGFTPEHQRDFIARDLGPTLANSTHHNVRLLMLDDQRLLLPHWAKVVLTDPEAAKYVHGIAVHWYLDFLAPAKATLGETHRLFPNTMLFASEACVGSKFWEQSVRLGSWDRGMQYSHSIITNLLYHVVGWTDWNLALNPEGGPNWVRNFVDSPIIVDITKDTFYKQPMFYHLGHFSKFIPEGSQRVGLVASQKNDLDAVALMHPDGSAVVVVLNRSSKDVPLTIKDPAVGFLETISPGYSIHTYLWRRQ
How it was run: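 Compounds titrated from 0.6 nM upwards against 0.2 nM enzyme in pH 5.9 citric acid/KH2PO4, taurocholate, tween-20; blue fluorogenic substrate 80 uM, 40 min room temperature, stopped and read Ex 365/Em 440 for AC50.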

[2] = AP1 Signaling Pathway (AID 357; active means well fitted curve in either direction with a large enough effect, not every such curve was filed as active; further: on the % scale 0 is the no-effect control and ±100 the full control effect); settings: ME-180 AP-1-bla reporter, EGF-induced, beta-lactamase ratio, 5 h; at 7.69 µM (top of the series) unless noted
How it was run: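 AP-1-bla ME-180 cells with beta-lactamase reporter under AP-1 response element, stimulated with EC50 EGF; compounds titrated, 5 hours at 37 degrees Celsius. CCF4 read at 460/530 nm ratio; positive and negative modulators judged by AC50.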

[3] = target: Cytochrome P450 1A2 (Homo sapiens) (UniProt P05177); test: p450-cyp1a2 (AID 410; calls by dose curve; further: potency means the concentration at half of the fitted maximal effect;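 on activity change, negative = inhibition: -100% = full effect of reference inhibitor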)
Sequence of Cytochrome P450 1A2 (Homo sapiens) (P05177 whole entry, looked up): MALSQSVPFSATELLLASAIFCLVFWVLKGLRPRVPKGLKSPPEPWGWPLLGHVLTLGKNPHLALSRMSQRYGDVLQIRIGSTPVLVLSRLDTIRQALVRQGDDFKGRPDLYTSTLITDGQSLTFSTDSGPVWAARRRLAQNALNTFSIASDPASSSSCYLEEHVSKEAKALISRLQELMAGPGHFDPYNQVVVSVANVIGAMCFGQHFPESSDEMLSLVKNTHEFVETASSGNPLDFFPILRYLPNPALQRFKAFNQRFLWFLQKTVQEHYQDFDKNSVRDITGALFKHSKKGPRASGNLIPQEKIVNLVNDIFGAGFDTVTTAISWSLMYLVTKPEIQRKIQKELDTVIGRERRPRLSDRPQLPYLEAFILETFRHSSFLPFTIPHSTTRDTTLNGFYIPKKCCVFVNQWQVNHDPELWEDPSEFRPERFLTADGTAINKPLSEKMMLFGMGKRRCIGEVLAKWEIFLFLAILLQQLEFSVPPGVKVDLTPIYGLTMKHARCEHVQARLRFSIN
How it was run: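 Inhibition was calculated relative to 57 uM furafylline (full inhibition). The reaction used human CYP1A2 at 20nM with Luciferin-ME at its Km, 100uM, driven by an NADPH-regenerating system for 60 min at room temperature.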

[4] = NFAT Signaling Pathway (AID 444; active means well fitted curve in either direction with a large enough effect, not every such curve was filed as active;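 further: carbachol stimulus at about its EC50 of 1 µM final; on the % scale 0 is the no-effect control and ±100 the full control effect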); settings: Jurkat NFAT-bla M1, carbachol, beta-lactamase ratio, 5 h; at 7.69 µM (top of the series) unless noted
How it was run: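 Jurkat cells with NFAT-driven β-lactamase reporter and co-expressed M1 receptor, stimulated with carbachol (final 1 uM, ~EC50), compound titration, 5 h at 37 °C. CCF4 loaded 1 h at RT; 460/530 nm ratio gave %activity and AC50.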

[5] = Stat Signaling Pathway (AID 446; active means well fitted curve in either direction with a large enough effect, not every such curve was filed as active;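 further: ME-180 cervical cancer cells given 40 pM IL-6 alongside compound; SIE-controlled beta-lactamase reporter measured as 460/530 nm FRET emission ratio; on the % scale 0 is the no-effect control and ±100 the full control effect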); settings: ME-180 (cervical carcinoma) SIE beta-lactamase reporter, IL-6 stimulated, 5 h; at 7.69 µM (top of the series) unless noted
How it was run: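 IL-6/STAT signaling read in ME-180 cells via an SIE beta-lactamase reporter. Stimulus was 40 pM IL-6 (its AC50) for 5 hrs, so both activation and inhibition register.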

[6] = target: Glucocorticoid receptor (Homo sapiens) (UniProt P04150); test: GR-GFP Redistribution (AID 450;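 active means compounds whose dose series gives a full or clear partial fitted curve of increased nuclear translocation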; further: potency means the concentration at half of the fitted maximal effect); settings: U2OS GR-GFP nuclear translocation, laser cytometry, 2 h
Sequence of Glucocorticoid receptor (Homo sapiens) (P04150 whole entry, looked up, the tested form may be a part): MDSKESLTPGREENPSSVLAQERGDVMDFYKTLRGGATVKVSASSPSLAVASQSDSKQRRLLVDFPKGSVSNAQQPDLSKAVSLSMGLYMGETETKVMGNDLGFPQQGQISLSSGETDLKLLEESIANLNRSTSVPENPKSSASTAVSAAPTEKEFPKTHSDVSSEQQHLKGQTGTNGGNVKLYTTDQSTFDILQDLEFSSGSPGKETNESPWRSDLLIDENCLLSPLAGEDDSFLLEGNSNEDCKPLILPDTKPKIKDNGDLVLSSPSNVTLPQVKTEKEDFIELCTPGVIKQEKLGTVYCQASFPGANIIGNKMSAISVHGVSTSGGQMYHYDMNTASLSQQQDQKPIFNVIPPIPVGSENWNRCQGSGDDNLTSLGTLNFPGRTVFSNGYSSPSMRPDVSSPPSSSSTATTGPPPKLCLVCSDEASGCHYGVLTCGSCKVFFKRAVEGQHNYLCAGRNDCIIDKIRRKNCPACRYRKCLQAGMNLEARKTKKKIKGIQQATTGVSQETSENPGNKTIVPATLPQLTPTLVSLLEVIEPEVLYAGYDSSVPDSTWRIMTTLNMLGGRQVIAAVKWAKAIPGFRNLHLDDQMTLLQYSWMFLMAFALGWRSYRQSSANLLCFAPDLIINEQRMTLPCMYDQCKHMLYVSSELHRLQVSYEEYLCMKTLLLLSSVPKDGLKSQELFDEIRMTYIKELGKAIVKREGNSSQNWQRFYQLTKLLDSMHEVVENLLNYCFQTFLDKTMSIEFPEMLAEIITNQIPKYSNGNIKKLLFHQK

[7] = target: Glucocorticoid receptor (Homo sapiens) (UniProt P04150); test: GR-EFC Redistribution (AID 451; calls by dose curve; further: potency means the concentration at half of the fitted maximal effect); settings: CHO-K1 GR-EFC translocation, beta-gal luminescence, 2 h
How it was run: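 CHO-K1 cells expressing nuclear EA and GR-ED fragments of b-gal; compounds titrated up to 46 uM final, 2 h at 37 C. GR nuclear translocation read as complemented b-gal luminescence after 1 h RT detection.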

[8] = target: Mitogen-activated protein kinase 10 (Mus musculus) (UniProt Q61831); test: JNK3 AlphaScreen Assay (AID 530; active means well fitted curve in either direction with a large enough effect, not every such curve was filed as active;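 further: kinase came from lysate of stimulated human HepG2 cells; signal reports phosphorylation of biotinylated GST-cJun 1-79 at Ser73 with 10 µM ATP; on the % scale 0 is the no-effect control and ±100 the full control effect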)
How it was run: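 qHTS format: compounds tested as titrations against IL-1beta/TNF-alpha-activated HepG2 lysate JNK3 with biotin-GST-cJun substrate and 10 uM ATP at room temperature. Loss of anti-phospho-cJun AlphaScreen signal indicates inhibition.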

[9] = target: Cytochrome P450 3A4 (Homo sapiens) (UniProt P08684); test: qHTS Assay for Activators of Cytochrome P450 3A4 (AID 885); further: nearly all actives have a fitted effect of over 65% in size
Sequence of Cytochrome P450 3A4 (Homo sapiens) (P08684 whole entry, looked up): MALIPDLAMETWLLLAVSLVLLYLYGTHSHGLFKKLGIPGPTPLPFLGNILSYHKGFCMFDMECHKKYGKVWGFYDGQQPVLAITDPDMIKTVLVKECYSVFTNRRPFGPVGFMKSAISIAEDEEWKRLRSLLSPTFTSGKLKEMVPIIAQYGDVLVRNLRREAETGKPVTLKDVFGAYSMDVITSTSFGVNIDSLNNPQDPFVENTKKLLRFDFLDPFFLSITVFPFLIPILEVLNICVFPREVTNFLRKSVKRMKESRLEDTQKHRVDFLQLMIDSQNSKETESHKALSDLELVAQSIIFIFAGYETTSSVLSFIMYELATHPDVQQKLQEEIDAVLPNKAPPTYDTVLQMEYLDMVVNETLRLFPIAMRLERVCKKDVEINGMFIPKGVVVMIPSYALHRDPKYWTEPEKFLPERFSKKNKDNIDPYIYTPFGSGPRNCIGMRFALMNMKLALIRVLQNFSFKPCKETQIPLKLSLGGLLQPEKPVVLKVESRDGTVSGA
How it was run: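 Quantitative HTS format: compounds preincubated with 20nM human CYP3A4 and Luciferin-PPXE substrate at KM, reaction started by NADPH regeneration, stopped after 60 min, luciferase luminescence read 20 min later.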

[10] = qHTS Assay for Lipid Storage Modulators (AID 1519; calls by dose curve); settings: Drosophila S3 cells, BODIPY lipid droplet/cell ratio, laser cytometry, cells loaded with oleic acid; for activity change, negative = inhibition: at 57.5 µM (top of the series)
How it was run: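 Cells seeded at 5,000 per well were treated with compounds over a concentration series and loaded with oleic acid (400 uM, as added). Lipid droplet fluorescence (488 nm excitation, 500-530 nm channel) was read by laser-scanning cytometry and normalized to 20 uM Triacsin C.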

[11] = target: Dual specificity protein kinase CLK4 (Homo sapiens) (UniProt Q9HAZ1); test: qHTS Assay for Inhibitors of CDC-like Kinase 4 (Kinase-Glo Assay) (AID 1770); further: nearly all actives have a fitted effect of over 65% in size; further: potency means the concentration at half of the fitted maximal effect
Sequence of Dual specificity protein kinase CLK4 (Homo sapiens) (Q9HAZ1 whole entry, looked up): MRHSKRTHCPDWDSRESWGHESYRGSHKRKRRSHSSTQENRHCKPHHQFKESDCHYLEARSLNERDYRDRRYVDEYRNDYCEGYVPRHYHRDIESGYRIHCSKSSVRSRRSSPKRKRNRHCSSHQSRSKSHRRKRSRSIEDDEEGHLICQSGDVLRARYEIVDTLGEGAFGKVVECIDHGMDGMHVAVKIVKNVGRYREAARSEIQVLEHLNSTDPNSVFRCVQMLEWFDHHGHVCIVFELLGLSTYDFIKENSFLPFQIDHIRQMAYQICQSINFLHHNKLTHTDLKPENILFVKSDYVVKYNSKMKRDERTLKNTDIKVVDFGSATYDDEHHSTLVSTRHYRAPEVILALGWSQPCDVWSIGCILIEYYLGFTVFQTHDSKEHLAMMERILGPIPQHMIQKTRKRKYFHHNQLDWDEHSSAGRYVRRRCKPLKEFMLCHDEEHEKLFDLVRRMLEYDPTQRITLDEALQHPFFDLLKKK
How it was run: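 Clk4 25 nM, RS peptide 100 uM, ATP 1 uM, pH 7.5 Tris, 10 mM MgCl2, 2.5 mM DTT; 4.5 h RT; ATP depletion read by Kinase-Glo luminescence.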

[12] = target: Dual specificity protein kinase CLK4 (Homo sapiens) (UniProt Q9HAZ1); test: qHTS Assay for Inhibitors of CDC-like Kinase 4 (ADP-Glo Assay) (AID 1771); further: nearly all actives have a fitted effect of over 70% in size; further: potency means the concentration at half of the fitted maximal effect
How it was run: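 Kinase reaction: Clk4 at 25 nM, RS repeat peptide substrate at 100 uM, ATP at 1 uM, 1 hr, room temperature. Product ADP detected as luciferase signal via ADP-Glo.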

[13] = target: Dual specificity protein kinase CLK4 (Homo sapiens) (UniProt Q9HAZ1); test: qHTS Assay for Inhibitors of CDC-like Kinase 4 (ADP-FP Assay) (AID 1795); further: nearly all actives have a fitted effect of over 60% in size; further: potency means the concentration at half of the fitted maximal effect
How it was run: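 Kinase activity was followed as ADP output, converted from fluorescence polarization with a calibration curve. Reactions ran one hour at low ATP (1 uM) with RS peptide substrate.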

[14] = target: Ubiquitin carboxyl-terminal hydrolase 1 (Homo sapiens) (UniProt O94782); test: Inhibitors of USP1/UAF1: Pilot qHTS (AID 504865);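 further: rhodamine fluorescence freed from ubiquitin-rhodamine substrate followed over time; top concentration of the series differs between compounds; on the % scale 0 is the no-effect control and ±100 the full control effect; nearly all actives have a fitted effect of over 35% in size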
Sequence of Ubiquitin carboxyl-terminal hydrolase 1 (Homo sapiens) (O94782 whole entry, looked up): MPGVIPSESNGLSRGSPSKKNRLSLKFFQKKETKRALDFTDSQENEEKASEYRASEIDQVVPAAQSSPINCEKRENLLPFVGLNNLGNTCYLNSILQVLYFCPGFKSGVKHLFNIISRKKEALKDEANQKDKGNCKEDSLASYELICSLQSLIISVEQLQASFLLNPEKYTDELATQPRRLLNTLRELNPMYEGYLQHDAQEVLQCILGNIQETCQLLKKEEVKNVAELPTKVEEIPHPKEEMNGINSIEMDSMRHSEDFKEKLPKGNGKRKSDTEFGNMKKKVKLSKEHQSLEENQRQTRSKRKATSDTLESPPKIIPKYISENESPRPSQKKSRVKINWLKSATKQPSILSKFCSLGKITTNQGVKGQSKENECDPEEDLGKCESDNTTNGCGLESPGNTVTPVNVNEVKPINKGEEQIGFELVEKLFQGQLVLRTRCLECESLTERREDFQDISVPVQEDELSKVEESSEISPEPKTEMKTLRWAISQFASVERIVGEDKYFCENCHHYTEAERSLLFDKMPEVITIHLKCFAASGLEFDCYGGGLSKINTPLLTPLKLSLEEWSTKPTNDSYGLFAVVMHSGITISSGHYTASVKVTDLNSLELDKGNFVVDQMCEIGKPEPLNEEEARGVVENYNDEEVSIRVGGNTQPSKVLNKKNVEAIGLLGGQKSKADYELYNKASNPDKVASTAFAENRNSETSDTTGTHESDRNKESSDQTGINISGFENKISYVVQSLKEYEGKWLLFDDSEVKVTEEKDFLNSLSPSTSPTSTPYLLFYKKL
How it was run: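 Enzyme-free wells gave the negative control, while test wells held 1nM USP1/UAF1 preincubated with compound for 15 min at room temperature. Ub-Rho at 150nM final started the reaction, and fluorescence at 480/540 nm was recorded kinetically.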

[15] = target: 3',5'-cyclic-AMP phosphodiesterase 4B (Homo sapiens) (UniProt Q07343); test: qHTS Assay for Inhibitors of PDE-IV (AID 607; active means well fitted activation curve with a large enough effect in the main read-out, with a control signal flat, not every such curve was filed as active; further: % of control where 0% means no effect)
Sequence of 3',5'-cyclic-AMP phosphodiesterase 4B (Homo sapiens) (Q07343 whole entry, looked up): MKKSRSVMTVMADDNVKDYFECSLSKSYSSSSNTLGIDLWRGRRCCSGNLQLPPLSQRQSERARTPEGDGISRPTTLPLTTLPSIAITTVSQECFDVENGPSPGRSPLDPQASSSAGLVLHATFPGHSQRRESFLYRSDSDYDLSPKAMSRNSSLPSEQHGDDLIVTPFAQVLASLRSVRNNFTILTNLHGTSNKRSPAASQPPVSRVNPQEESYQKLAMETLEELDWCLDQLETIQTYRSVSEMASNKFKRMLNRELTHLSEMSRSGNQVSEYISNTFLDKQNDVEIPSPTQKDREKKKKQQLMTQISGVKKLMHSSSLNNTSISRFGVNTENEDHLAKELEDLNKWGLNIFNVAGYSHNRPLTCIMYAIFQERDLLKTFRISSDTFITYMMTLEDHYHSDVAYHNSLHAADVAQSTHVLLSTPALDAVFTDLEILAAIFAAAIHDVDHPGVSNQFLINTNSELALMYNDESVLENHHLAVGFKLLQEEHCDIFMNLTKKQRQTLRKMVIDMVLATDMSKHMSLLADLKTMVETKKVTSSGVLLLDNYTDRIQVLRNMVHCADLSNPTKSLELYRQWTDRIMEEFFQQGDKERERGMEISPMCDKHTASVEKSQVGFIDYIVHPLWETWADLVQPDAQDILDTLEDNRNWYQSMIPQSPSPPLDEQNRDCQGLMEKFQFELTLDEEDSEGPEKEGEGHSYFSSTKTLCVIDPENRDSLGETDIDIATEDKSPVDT
How it was run: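 Live HEK293 cells with a modified cyclic nucleotide-gated (CNG) channel report intracellular cAMP via membrane-potential dye fluorescence (ex 535/em 590 nm). Endogenous PDE-IV was targeted. Compounds were tested at up to 22.9 uM final; RO 20-1724 100 uM served as control.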

[16] = measured here: cell count channel max response
[17] = measured here: lipid channel max response

COCCn1c(=O)c(C)nc2cnc(Oc3cccc(Cl)c3)nc21
15.1%: max response [10, 16]
active: Potency [3] 12.6 µM
17.8%: max response [10, 17]
inactive: Potency [1] > 11.4 µM | activity change, negative = inhibition [2] -12% | activity change, negative = inhibition [4] 10.5% | activity, negative = inhibition [5] -4.78% | Potency [6] > 9.22 µM | Potency [7] > 46 µM | Potency [8] | Potency [9] | activity change, negative = inhibition [10] 4.18% | Potency [11] | Potency [12] | Potency [13] | Potency [14]

COc1cccc(Cn2c(=O)c(-c3cc(F)cc(F)c3)nc3cnc(N4CCNCC4)nc32)c1
active: activity change, negative = inhibition [4] 225% [activator]
-28.1%: max response [10, 17]
inactive: Potency [1] > 11.4 µM | Potency [3] | Potency [6] > 9.22 µM | Potency [7] > 46 µM | Potency [15] | Potency [9] | activity change, negative = inhibition [10] -13.2% | Potency [11] | Potency [12] | Potency [13]
-15.6%: max response [10, 16]

COc1ccccc1-c1ccc2ncnc(NCc3ccccc3)c2c1
active: Potency [3] 2 µM | Potency [11] 3.98 µM | Potency [12] 6.31 µM | Potency [13] 2.82 µM
-12.6%: max response [10, 16]
-27.8%: max response [10, 17]
inactive: Potency [1] > 11.4 µM | activity change, negative = inhibition [2] -25.6% | activity change, negative = inhibition [4] 0.253% | activity, negative = inhibition [5] -8.43% | Potency [6] > 46 µM | Potency [7] > 46 µM | Potency [8] | Potency [9] | activity change, negative = inhibition [10] -15.2% | Potency [14]

COc1cccc(Cn2c(=O)c(C)nc3cnc(N(C)C)nc32)c1
19.8%: max response [10, 16]
inactive: Potency [1] > 11.4 µM | activity change, negative = inhibition [2] -23% | activity change, negative = inhibition [4] 1.59% | activity, negative = inhibition [5] -11.2% | Potency [6] > 9.22 µM | Potency [7] > 46 µM | Potency [15] | activity change, negative = inhibition [10] -5.5% | Potency [11] | Potency [12] | Potency [13] | Potency [14]
12.4%: max response [10, 17]

Cc1nc2cnc(N3CCN(C)CC3)nc2n(C[C@H]2CCCO2)c1=O
4.31%: max response [10, 17]
2.4%: max response [10, 16]
inactive: Potency [1] > 11.4 µM | activity change, negative = inhibition [2] -19.6% | activity change, negative = inhibition [4] -3.95% | activity, negative = inhibition [5] -13% | Potency [6] > 9.22 µM | Potency [7] > 46 µM | Potency [8] | activity change, negative = inhibition [10] 2.98% | Potency [11] | Potency [12] | Potency [13]

COc1ccc(-c2nc3cnc(OC)nc3n(C[C@H]3CCCO3)c2=O)cc1
1.25%: max response [10, 17]
inactive: Potency [1] > 11.4 µM | activity change, negative = inhibition [2] -17.7% | activity change, negative = inhibition [4] 11.8% | activity, negative = inhibition [5] -12.4% | Potency [6] > 9.22 µM | Potency [7] > 46 µM | Potency [8] | activity change, negative = inhibition [10] 0.324% | Potency [11] | Potency [12] | Potency [13] | Potency [14]
2.19%: max response [10, 16]

COc1ccc(-n2c(=O)c(-c3ccc(F)cc3)nc3cnc(N4CCNCC4)nc32)cc1
11.2%: max response [10, 16]
12.6%: max response [10, 17]
inactive: Potency [1] > 11.4 µM | activity change, negative = inhibition [2] -1.98% | activity change, negative = inhibition [4] 27.8% | activity, negative = inhibition [5] 9.23% | Potency [6] > 9.22 µM | Potency [7] > 46 µM | Potency [8] | Potency [15] | activity change, negative = inhibition [10] 0.369% | Potency [11] | Potency [12] | Potency [13] | Potency [14]

COCCn1c(=O)c(-c2ccccc2)nc2cnc(N(C)C)nc21
13.8%: max response [10, 17]
12.4%: max response [10, 16]
active: Potency [3] 3.16 µM
inactive: Potency [1] > 11.4 µM | activity change, negative = inhibition [2] -2% | activity change, negative = inhibition [4] 10.9% | Potency [6] > 9.22 µM | Potency [7] > 46 µM | Potency [9] | activity change, negative = inhibition [10] 6.53% | Potency [11] | Potency [12] | Potency [13] | Potency [14]
